Only some compounds are listed: those with a hit (about 0.9% of all), similar ones and a draw of the others.
TAR Tat displ – HIV-1 TAR-Tat binding disruption | 100,000 tested, 0.6% active | HIV-1 TAR RNA, Tat peptide displacement FRET; stronger effect = higher value | z-score (concentration not given with the values); active = z-score of 3 or more in at least 2 runs
CDC25B-CDK2 inh – human CDC25B-CDK2/CyclinA binding inhibition; 94,000 tested, 0.72% active; AID 1259370; z-score (concentration not given with the values); HTRF CDC25B-CDK2/CyclinA binding, anti-His/anti-Flag; stronger effect = higher value; in the data active = z-score above about 3.2
Of the large screens only hits and unclear results are named; the others gave an inactive call.

CSc1ccc(NC(=O)NCCCN2CCc3ccccc3C2)cc1	none
Cc1cc2nc(CSc3ccc(N)cc3)c(=O)[nH]c2cc1C	TAR Tat displ 19 (no result: CDC25B-CDK2 inh)
Cn1c(=O)c(=O)n(C)c2cc(S(=O)(=O)CCC(=O)N3CCc4ccccc4C3)ccc21	TAR Tat displ 4.1
COC(=O)c1cnc(N2CCCN(C(=O)NC3CCCCC3)CC2)nc1C(F)(F)F	none (no result: TAR Tat displ)
COCCNc1cc(N2CCCC2)c2noc3c2c1C(=O)c1ccccc1-3	none
COc1ccc2ccccc2c1C1CC(=O)N2CN(c3ccc(F)cc3)CSC2=C1C#N (stereo not given)	none
O=c1[nH]nc2c3cc(F)ccc3n(Cc3ccccc3)cc1-2	TAR Tat displ 3.2
CCn1c(/C=C/c2c(C)n(CC)c3ccccc23)nc2ccccc2c1=O	none
Oc1c(CN2CCOCC2)ccc2cccnc12	none
Cc1cn2c(=O)cc(COC(=O)c3cccc(Cl)c3)nc2s1	none (no result: CDC25B-CDK2 inh)
Cc1ccccc1N1CSC2=C(C#N)C(c3ccc(F)cc3)CC(=O)N2C1 (stereo not given)	CDC25B-CDK2 inh 4.4
Cc1ccc(COC2CN(S(=O)(=O)c3cccc4nsnc34)C2)cc1	none (no result: CDC25B-CDK2 inh)
Cn1c(SCC(=O)c2cn(C)c3ccccc23)nnc1-c1ccc2c(c1)OCCCO2	none (no result: CDC25B-CDK2 inh)
COC(=O)c1ccc(C2CC(=O)NC3=C2C(=O)CC(C)(C)C3)cc1 (stereo not given)	none
O=C(CCc1nc2sc3c(c2c(=O)[nH]1)CCCCC3)N1CCN(c2cccc(Cl)c2)CC1	TAR Tat displ 27.8 (no result: CDC25B-CDK2 inh)
C=CC1=C(C(=O)O)N2C(=O)[C@@H](NC(=O)C(=NOCC(=O)O)c3csc(N)n3)[C@H]2SC1	TAR Tat displ 26 (no result: CDC25B-CDK2 inh)
O=C(Nc1ccc(S(=O)(=O)Nc2ncccn2)cc1)c1nn(-c2ccccc2)ccc1=O	none
CN(C1CCCCC1)C1CCN(S(=O)(=O)c2ccc(-c3ccc(=O)[nH]n3)s2)CC1	none (no result: CDC25B-CDK2 inh)
Cc1ccc2nc(Nc3ccc(O)cc3)c3nnnn3c2c1	none (no result: CDC25B-CDK2 inh)
CCOC(=O)c1nc2ccccc2nc1C	none (no result: CDC25B-CDK2 inh)
COC(=O)c1ccc(C2/C(=C(/O)c3ccc(C)cc3)C(=O)C(=O)N2c2cccnc2)cc1 (stereo not given)	CDC25B-CDK2 inh 12
CCn1nc(-c2ccccn2)nc2c(=O)n(C)c(=O)nc1-2	none
C=CCNC(=S)Nc1ccc2nc3c4ccccc4c4ccccc4c3nc2c1	CDC25B-CDK2 inh 4.68 (no result: TAR Tat displ)
COc1ccc(-c2nc(SCc3cc(=O)c4cccc(Cl)c4[nH]3)n[nH]2)cc1	TAR Tat displ 6.8 (no result: CDC25B-CDK2 inh)
COc1cc(C2Nc3ccccc3-c3nnc(SC)nc3O2)cc(Br)c1O (stereo not given)	none
CN(C(=O)CSc1nc2ccccc2[nH]1)c1ccccc1	none
O=C(Cn1c(=O)c2cccn2c2ccccc21)N1CCc2ccccc21	none (no result: CDC25B-CDK2 inh)
CCOC(=O)N1CCN(S(=O)(=O)N2CCCC(C(=O)NC3CCCC(C)C3C)C2)CC1 (stereo not given)	none (no result: CDC25B-CDK2 inh)
O=c1[nH][nH]c2nnc(-c3ccccc3)c(-c3ccccc3)c12	none (no result: TAR Tat displ)
Cc1c(C(=O)NC2CCCc3ccccc32)sc2nc3n(c(=O)c12)CCC3 (stereo not given)	none (no result: CDC25B-CDK2 inh)
COc1cc(Cl)c(NS(=O)(=O)c2ccc(-c3cnc(C)o3)cc2)c(OC)c1	none (no result: CDC25B-CDK2 inh)
C=CC1=C(C(=O)O)N2C(=O)[C@@H](NC(=O)/C(=N\O)c3csc(N)n3)[C@H]2SC1 (stereo in doubt)	none (no result: CDC25B-CDK2 inh)
O=C1O[C@H]([C@@H](O)CO)C(O)=C1O	none (no result: CDC25B-CDK2 inh)
O=C1c2ccccc2C(=O)N1c1cccc(-c2csc(Nc3cccc4ccccc34)n2)c1	CDC25B-CDK2 inh 18.8 (no result: TAR Tat displ)
Cc1ccc(Nc2c(-c3ccc(N4CCOCC4)cc3)nc3nc[nH]n23)cc1	none
CC(C)CNc1cc(N2CCCC2)c2noc3c2c1C(=O)c1ccccc1-3	none
COCCNc1cc(N2CCN(c3ccccn3)CC2)c2noc3c2c1C(=O)c1ccccc1-3	none
CCOC(=O)c1sc(=S)n(-c2ccc(C)cc2)c1N	none (no result: CDC25B-CDK2 inh)
COc1ccc(C2CC(=O)C3=C(C2)NC(=O)CC3c2ccc(SC)cc2)cc1OC (stereo not given)	none
COc1ccc(C2CC(=O)C3=C(C2)NC(C)=C(C(=O)OC2CCCCC2)C3c2ccncc2)cc1 (stereo not given)	none
O=C(N1CCCC1)C12CC3CCC(CC(C3)C1)C2	none (no result: TAR Tat displ)
Clc1cccc(-c2nnc3sc(COc4ccccc4)nn23)c1	none
CCOc1c(Cl)cc(C2C3=C(CCCC3=O)N(CC(=O)O)C3=C2C(=O)CCC3)cc1OC	none
O=C(CSc1ncnc2c1sc1cccc(F)c12)N1CCCCC1	none (no result: CDC25B-CDK2 inh)
O=C1c2cccnc2C(=O)N1Cc1ccc(S(=O)(=O)NCc2ccc3c(c2)OCO3)s1	none (no result: CDC25B-CDK2 inh)
COc1cc2c(cc1C)/C(=N\OC(=O)c1cc(OC)c(OC)c(OC)c1)CCC2	none (no result: TAR Tat displ)
Cc1ccc2nc(NC3=NCN(C(C)C)CN3)nc(C)c2c1	CDC25B-CDK2 inh 8.1
COc1ccc(C2OCC(C)(C)n3c(-c4ccccc4)c4c(=O)n(C)c(=O)n(C)c4c32)cc1OC (stereo not given)	none
CCn1cc(S(=O)(=O)c2ccc(F)cc2)c(=O)c2cc(C)ccc21	none
COc1ccc(N2CSC3=C(C#N)C(c4c(OC)ccc5ccccc45)CC(=O)N3C2)c(OC)c1 (stereo not given)	CDC25B-CDK2 inh 3.8
CCOC(=O)c1nc2ccccc2n(C(C)=O)c1=O	CDC25B-CDK2 inh 19
CCCCNc1ccc2c3c(cccc13)C(=O)N(CCCC)C2=O	none (no result: TAR Tat displ)
O=C(O)c1ccccc1Nc1cccc2c1C(=O)c1cccc(Nc3ccccc3C(=O)O)c1C2=O	TAR Tat displ 19 (no result: CDC25B-CDK2 inh)
COc1ccc(C2CC(=O)N3CN(c4ccc(CCO)cc4)CSC3=C2C#N)cc1 (stereo not given)	CDC25B-CDK2 inh 6
CCOC(=O)c1cnc(SCC(=O)c2ccc(Cl)cc2Cl)[nH]1	none (no result: TAR Tat displ)
CCOC(=O)c1cc2c(c(CSc3nnc4ccc5ccccc5n34)c1)OCOC2	none
CCOc1cc(C2CC(=O)N3CN(c4ccccc4)CSC3=C2C#N)cc(Br)c1O (stereo not given)	TAR Tat displ 31, CDC25B-CDK2 inh 8.8
COc1ccc(S(=O)(=O)N(CCS(=O)(=O)N2CCNCC2)C2CC2)cc1	none (no result: CDC25B-CDK2 inh)
O=C(COCc1cc(-c2cccs2)on1)Nc1ccccc1Br	TAR Tat displ 10 (no result: CDC25B-CDK2 inh)
O=C(CCN1C(=O)/C(=C/c2ccc3c(c2)OCO3)SC1=S)Nc1nc(-c2ccccc2)cs1	none (no result: TAR Tat displ)
Cn1c(=O)n(CC(=O)O)c(=O)c2c1nc1n2CCCN1Cc1ccccc1	none
CC(C)c1ccc([C@@H]2Nc3ccc(C(=O)O)cc3[C@@H]3C=CC[C@@H]32)cc1	none (no result: TAR Tat displ)
Cc1nnc(NC(=O)C(=O)c2cc(C)n(-c3ccc(Cl)cc3)c2C)s1	none
COc1ccc(C)cc1-n1nnc(-c2nc(-c3ccc(C)cc3)no2)c1N	none (no result: CDC25B-CDK2 inh)
Cc1[nH]c(=O)[nH]c(=O)c1S(=O)(=O)Nc1ccc2oc(-c3ccncc3)nc2c1	TAR Tat displ 6.2 (no result: CDC25B-CDK2 inh)
COc1ccccc1CNc1ncnc2c1c(-c1ccccc1)cn2-c1ccccc1	none (no result: TAR Tat displ)
Cc1noc(NS(=O)(=O)c2ccc(NC(=O)c3nn(-c4ccccc4)ccc3=O)cc2)c1C	TAR Tat displ 16
Cc1cc(S(=O)(=O)Nc2ccc(F)c(Cl)c2)cc(C)c1F	none (no result: TAR Tat displ)
O=C1NC(NS(=O)(=O)c2ccccc2)(C(F)(F)F)C(=O)N1c1ccc(F)c(Cl)c1 (stereo not given)	CDC25B-CDK2 inh 18 (no result: TAR Tat displ)
CC(=O)N1N=C(c2cc(C)nc3ccccc23)OC1c1cccs1 (stereo not given)	TAR Tat displ 3.8 (no result: CDC25B-CDK2 inh)
CC(=O)Nc1ccc(S(=O)(=O)N2CCSC2C(=O)O)cc1 (stereo not given)	none (no result: TAR Tat displ)

Assay outcomes (PubChem BioAssay)
